Screens from PubChem BioAssay.
Sampled rows, rich in hits. Any-hit rate of the full collection: about 7.4%.
SMN2 splice up – SMN2 splice variant enhancement; HEK293 SMN2-luciferase splicing reporter, luminescence, 30-36 h; Potency, µM (doses to about 46.1 µM), inactives show at the top dose activity change, positive = activation, actives largely listed as activators; 210,000 tested, 2.8% active; note: % of control where 0% means no effect; nearly all actives have a fitted effect of over 55% in size
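HEK293 cells carry an SMN2 minigene-luciferase reporter in which exon 7 inclusion puts luciferase in frame. Cells were seeded at 2000 cells/well, attached for 10-12 hours, then exposed to compounds for 30-36 hours at 37C before ONE-Glo luminescence.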
KinaseGlo FLuc – blocks Kinase-Glo luciferase, a counter-screen artifact; Potency, µM (top dose mostly 38.3 µM), for the others: top-dose activity change, negative = inhibition, most hits filed as inhibitors; Kinase-Glo luciferase, ATP luminescence, 8 min; AID 1379; Q27757; 200,000 tested, 0.28% active; note: % is set by controls: 0 for no effect and ±100 for the full control effect; nearly all actives have a fitted effect of over 60% in size
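Recombinant Kinase-Glo luciferase, 10 uM ATP (linear range), luciferin; imidazole pH 7.2 / KCl / MgCl2 / Tween / BSA buffer; 8 min RT; luminescence.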
NPC1 prom act – activators of NPC1 promoter. Huh7 NPC1 promoter luciferase reporter, 24 h. Potency, µM (titrated, usually from 9.22 µM), without a hit: at the highest dose activation, usual class: activators. 320,000 tested, 2.4% active; note: % of control where 0% means no effect; nearly all actives have a fitted effect of over 60% in size
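Luciferase expression driven by the NPC1 promoter was measured in stably transfected Huh7 cells after a 24 h compound incubation, using a luciferase reagent and a luminescence read.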
FLuc counter – counter-screen for miR-21 project: firefly luciferase inhibitors or activators | P08659 | purified FLuc, Km substrates, luminescence inhibition | Potency, µM (top dose mostly 57.5 µM), without a hit: at the top dose activity change, negative = inhibition, hits mostly inhibitors | 360,000 tested, 6.9% active;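 note: plate controls were vehicle for no effect and reference inhibitor for full effect; nearly all actives have a fitted effect of over 55% in size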
Target sequence (P08659 whole entry, looked up): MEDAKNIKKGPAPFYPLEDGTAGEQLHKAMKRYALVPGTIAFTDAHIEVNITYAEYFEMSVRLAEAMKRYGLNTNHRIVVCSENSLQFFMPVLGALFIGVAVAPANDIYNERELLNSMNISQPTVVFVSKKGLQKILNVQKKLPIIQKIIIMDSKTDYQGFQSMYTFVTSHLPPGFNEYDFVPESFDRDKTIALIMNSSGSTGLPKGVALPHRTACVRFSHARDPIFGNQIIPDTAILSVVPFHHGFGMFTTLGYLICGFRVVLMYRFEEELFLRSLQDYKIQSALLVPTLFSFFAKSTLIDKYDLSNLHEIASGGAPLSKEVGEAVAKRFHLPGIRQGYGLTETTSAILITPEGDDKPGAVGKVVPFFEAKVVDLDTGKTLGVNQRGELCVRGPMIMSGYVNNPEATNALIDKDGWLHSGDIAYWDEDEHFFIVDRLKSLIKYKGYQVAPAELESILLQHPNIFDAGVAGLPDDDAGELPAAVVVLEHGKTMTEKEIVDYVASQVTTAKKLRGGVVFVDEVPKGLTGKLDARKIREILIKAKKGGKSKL
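Purified P. pyralis luciferase (10nM final) with 10uM D-luciferin and 10uM ATP (Km levels) in 50mM Tris acetate pH 7.5, 10mM Mg acetate, 0.01% Tween-20, 0.05% BSA; qHTS 6-point titration, ~60 µM downward; luminescence read.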
Rab9 promoter act – activators of Rab9 promoter; Huh7 Rab9 promoter-luciferase reporter, luminescence, 24 h; Potency, µM (top dose mostly 9.22 µM), without a hit: top-dose activation, negative = inhibition, hits mostly activators; 320,000 tested, 2.8% active; note: % of control where 0% means no effect; nearly all actives have a fitted effect of over 60% in size
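Quantitative HTS format; Huh7 Rab9-luciferase reporter cells (1500/well) receive compound 2 h post-plating, incubate 24 h at 37 °C, then get luciferase reagent for 10 min before luminescence reading.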
ELG1 genotox – genotoxicity induction in ELG1-luciferase HEK293T cells. HEK293T ELG1-luciferase reporter, luminescence, 16 h. Potency, µM (highest dose often 46 µM), for inactives: at the highest dose activity change, positive = activation, most hits filed as activators. 330,000 tested, 1.3% active. AID 504466; note: % of control where 0% means no effect; nearly all actives have a fitted effect of over 60% in size
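Genotoxicity was scored as increased ELG1-luciferase reporter signal, measured by ONE-Glo luminescence (30 min, room temperature). Compound or vehicle exposure of the HEK293T reporter cells lasted 16 hr at 37°C.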
Starred values were filed as active, the others as inactive; ? = inconclusive; · = not tested or not shown; [ ] = dose if it differs, or a comment. Calls come from the whole dose curve; as a rule, active = well fitted curve in the direction sought with a large enough effect; inconclusive = small, poorly fitted or top-dose-only effect, or another doubt; inactive = no such curve, though single readings can be large; an effect the other way counts as inactive or inconclusive. Potency is the fitted concentration of half-maximal effect.

SMILES	SMN2 splice up	KinaseGlo FLuc	NPC1 prom act	FLuc counter	Rab9 promoter act	ELG1 genotox
COc1ccc(-n2nc(C(=O)N(C)C)nc2-c2ccccc2)cc1	·	·	0%	-1%	9%	1%
O=C(NC(=S)Nc1nc2c(s1)CSc1ccccc1-2)c1ccccc1	2%	-2%	0%	-29%	4%	·
Cc1ccc(N=Cc2sccc2C)cc1C	29%	-11%	1%	1.9µM*	2%	0%
CCn1c(SCC(=O)Nc2ccc(OCc3ccccc3)cc2)nnc1-c1ccco1	-32%	7%	-4%	15µM*	-4%	-9%
C/C(=N/Nc1nc(-c2ccccc2)cc(-c2ccccc2)n1)c1ccc(N)cc1	?	-1%	0%	5.4µM*	-9%	-4%
O=c1oc2ccccc2cc1-c1cn2cc(Cc3cc(Cl)ccc3Cl)sc2n1	-2%	·	·	0%	·	·
O=Cc1cn(CCOc2ccccc2F)c2ccccc12	·	·	-4%	?	3%	2%
COCCN(C(=O)COC(=O)CCOc1ccccc1)c1c(N)n(Cc2ccccc2)c(=O)[nH]c1=O	·	·	-1%	-3%	-2%	0%
O=C(CCNC(=O)c1ccc(Br)cc1)NCc1ccccn1	·	·	1%	-2%	6%	4%
O=C(Nc1nc(-c2ccc(Cl)s2)cs1)c1ccco1	?	-2%	?	15µM*	3.2µM*	?
CC(OC(=O)C1CCCCC1)C(=O)Nc1cccc([N+](=O)[O-])c1 (stereo not drawn)	·	·	-1%	4%	-3%	-2%
Cc1ccc(NC(=O)c2ccc(NCc3ccco3)c([N+](=O)[O-])c2)cc1Cl	5%	3%	-1%	0%	4%	?
N#Cc1ccc(NC(=O)c2ccc3c(c2)nnn3C2CCCC2)cc1	·	·	·	0%	·	·
COc1ccc2nc(NC(=O)c3ccc(NS(=O)(=O)c4cccs4)cc3)sc2c1	-12%	-1%	3%	4.8µM*	-2%	-2%
Cc1nc(C)c(-c2ccc(SCC(=O)Nc3ccc(C)c(Cl)c3)nn2)s1	·	·	-3%	?	-7%	-3%
CC(Cc1ccco1)NC(=O)c1cccc(S(=O)(=O)N(C)C)c1 (stereo not drawn)	·	·	?	?	?	15µM*
c1ccc(OCCn2c(-c3ccco3)nc3ccccc32)cc1	13%	2%	18%	?	18%	6%
Cc1nn(-c2ccccc2)c2sc(C(=O)N3CCOCC3)cc12	11µM*	1%	?	11µM*	3.5µM*	?
Cc1c(C(=O)Nc2nc(-c3ccc(F)cc3)ns2)oc2ccc(Br)cc12	-8%	·	·	-2%	·	·
Cc1nc2sc(C(c3ccccc3)N3CCN(C)CC3)c(O)n2n1 (stereo not drawn)	·	·	-1%	1%	-6%	0%
Cc1ccc(C(=O)Nc2ccc3cn[nH]c3c2)cc1S(=O)(=O)N1CCCCC1	1%	-7%	?	21µM*	?	15%
CCNC(=O)c1c(O)c2c([nH]c1=O)CCCC2	·	·	2%	-10%	15%	3%
COc1ccc(-c2cc(C(=O)NC(C)c3ccccn3)c3ccccc3n2)cc1OC (stereo not drawn)	·	·	-1%	7.6µM*	-6%	-4%
O=C(Nc1ccc(OC(F)F)c(Cl)c1)c1cccc(OC(F)F)c1	-1%	-3%	12%	19µM*	20%	-8%
COc1cccc(NC(=O)C2COc3ccccc3O2)c1 (stereo not drawn)	·	·	?	27µM*	24%	?
SMILES	SMN2 splice up	KinaseGlo FLuc	NPC1 prom act	FLuc counter	Rab9 promoter act	ELG1 genotox
Cn1sc(NC(=O)c2ccc(Cl)cc2)nc1=O	?	-3%	4µM*	2.4µM*	3.5µM*	?
CC(=O)Nc1cc(-c2nc3cc(Cl)ccc3o2)ccc1C	·	·	·	-18%	·	·
CCOc1ccc(/C=C2\SC(=S)N(CCC(=O)O)C2=O)cc1	·	·	-11%	1.7µM*	-31%	0%
COc1ccc(OCc2ccc(C(=O)O)cc2)cc1	5µM*	1%	?	6.7µM*	?	12%
COc1ccc(/C(N)=N/OC(=O)c2ccco2)cc1	6.3µM*	-26%	0.5µM*	0.95µM*	0.35µM*	0.46µM*
COc1ccccc1CNC(=O)[C@H](NC(=O)C1CCN(C(=O)[C@@H](N)CCSC)CC1)C(C)C	·	·	-5%	8%	-1%	3%
COc1ccccc1/C=C/C(=O)Nc1ccc2c(c1)OCCO2	2.8µM*	-5%	?	0.85µM*	0.71µM*	?
O=C(N/N=C/c1ccsc1)c1c[nH]c2ccccc12	·	·	3.5µM*	11µM*	2.8µM*	16µM*
COc1cc(-c2nc3ccccn3c2/N=C/c2ccccc2)ccc1O	9%	5%	2%	?	-2%	12%
CCOC(=O)Cc1csc(NC(=O)Nc2cccs2)n1	·	·	?	21µM*	24%	7%
C/C(N)=C(/C#N)C(=O)CSc1nnc(-c2ccc3c(c2)OCO3)o1	1.1µM*	-9%	0.28µM*	0.27µM*	0.1µM*	0.58µM*
CC(=O)c1cc(-c2ccccc2)n(CCC(=O)NCCc2ccccc2)c1C	·	·	·	6%	·	·
CC1CCN(S(=O)(=O)c2cccc(C(=O)Nc3ccccc3)c2)CC1	·	1%	-7%	-1%	-3%	-1%
NNc1ncnc2c1cnn2-c1ccccc1	-11%	-4%	10%	?	0%	-8%
O=C1C(c2ccncc2)=C(O)c2ccccc21	3.2µM*	-21%	0.71µM*	2.1µM*	4.5µM*	?
O=c1cc(CCl)[nH]c2nc3ccccc3n12	·	·	-4%	?	-1%	0%
COc1cccc(-c2cc(C(=O)N3CCCCCC3)no2)c1	3.2µM*	-8%	0.56µM*	2.1µM*	0.32µM*	1.5µM*
O=C(c1cn(-c2ccccc2)nc1-c1ccc(Cl)s1)N1CCOCC1	13%	8%	-2%	17µM*	-8%	2%
